Assay [1] is described as follows: binders of probe aFSTL3 on microarray, primary screen, stem cell growth factor project, biochemical, small-molecule microarray, fluorescence 635/667 (AID 1064).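 Further: measures binding of the biotinylated anti-FSTL3 antibody to printed compounds.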 Conditions: higher = more signal.
Assay [2] is described as follows: binders from COS7 lysate, DM2A8 probe, primary screen, torsin A project, cell lysate, small-molecule microarray, fluorescence 635/667 (AID 1065). Conditions: higher = more signal, COS7 lysate expressing mutant human TOR1A.
Assay [3] in a line: binders of probe aFGF2 on microarray, primary screen, stem cell growth factor project, biochemical, small-molecule microarray, fluorescence 635/667 (AID 1067).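 Further: measures binding of biotinylated aFGF2 protein to printed compounds on slides; z-score merges feature fluorescence and signal-to-noise across triplicate slides.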 Conditions: higher = more signal.
A short description of assay [4]: binders of probe aFGF10 on microarray, primary screen, stem cell growth factor project, biochemical, small-molecule microarray, fluorescence 635/667 (AID 1071).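 Further: score merges 667 nm spot intensity and signal to noise from triplicate slides.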 Conditions: higher = more signal.
Assay [5] concerns the target Neurogenic locus notch homolog protein 2 (Homo sapiens) (UniProt Q04721). Kind of assay: Notch2 binders on small-molecule microarrays, primary screen, biochemical, small-molecule microarray, 635 nm fluorescence, stem cell growth factors (AID 1073). Conditions: Notch2 binding, higher = more signal.
Assay [6] has as its target Pro-neuregulin-1, membrane-bound isoform (Homo sapiens) (UniProt Q02297). Nature of the assay: NRG1 binders on small-molecule microarrays, primary screen, psychiatric disease protein project, biochemical, small-molecule microarray, fluorescence 635/667 (AID 1075).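 Further: score combines 667 nm spot fluorescence with signal to noise.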 Conditions: NRG1 binding, 635 nm fluorescence, higher = more signal.
Assay [7] has as its system Neuregulin-1 EGF-like domain. Kind of assay: binders of neuregulin-1 EGF-like domain, primary screen, biochemical, small-molecule microarray, 635 nm fluorescence (AID 1081).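 Further: binding of the protein to compounds printed on small-molecule microarray slides.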 Conditions: small-molecule microarray binding, higher = more signal.
Assay [8] is described as follows: FRG1 promoter luciferase signal modulators, primary screen, FRG1 inhibition for FSHD, cell-based, C2C12 myotubes, firefly/Renilla luciferase, luminescence (AID 1084). Conditions: higher = more signal, called active from +8 up or from −8 down.
A short description of assay [9]: binders of probe aFST on microarray, primary screen, stem cell growth factor project, biochemical, small-molecule microarray, fluorescence 635/667 (AID 1086).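 Further: score merges 667 nm fluorescence with signal-to-noise of each printed compound spot.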 Conditions: higher = more signal.
The nature of assay [10]: binders of probe aHhip on microarray, primary screen, stem cell growth factor project, biochemical, small-molecule microarray, fluorescence 635/667 (AID 1087).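 Further: score merges spot fluorescence at 667nm with spot signal to noise ratio.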 Conditions: higher = more signal.
Assay [11] concerns PRMT1 (protein arginine N-methyltransferase 1). Kind of assay: PRMT1 binders on small-molecule microarrays, primary screen, biochemical, small-molecule microarray, 635 nm fluorescence (AID 1088).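 Further: binding of Prmt1 protein to compounds spotted on small-molecule microarray slides.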 Conditions: small-molecule microarray binding, higher = more signal.
The nature of assay [12]: yeast growth modulation, basal conditions, primary screen, YJM789 clinical isolate, OD600, 24 h (AID 1089).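 Further: growth of clinical yeast isolate S. cerevisiae YJM 789 seeded 1000 cells per well; test concentration not given here.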 Conditions: S. cerevisiae YJM789 growth, higher = more signal, called active from +8 up or from −8 down.
A short description of assay [13]: fission yeast growth modulation, primary screen, strain 972, OD600, 24 h, no modulator (AID 1090).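 Further: basal condition with compound alone and no growth modifier present; test concentration not given here.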 Conditions: S. pombe 972 growth, higher = more signal, called active from +8 up or from −8 down.
The nature of assay [14]: S. cerevisiae growth modulation with rapamycin, primary screen, strain BY4716, OD600, 96 h (AID 1091). Further: test concentration not given here. Conditions: higher = more signal, called active from +8 up or from −8 down.
Assay [15] has as its target Torsin-1A-interacting protein 2 (Homo sapiens) (UniProt Q8NFQ8). Nature of the assay: LULL1 binders on small-molecule microarray, primary screen, cell lysate, human LULL1 lysate, 635/667 nm fluorescence (AID 1092).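 Further: score merges per-feature 667 nm fluorescence with signal-to-noise.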 Conditions: hLULL1 lysate binding, 635 nm fluorescence, higher = more signal.
Assay [16] is described as follows: E. coli growth modulation, two-sided OD650, primary screen, E. coli filamentation project, strain DRC41, 24 h (AID 1093).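 Further: MC1000 strain lacking acrAB efflux and sulA so SOS filamentation is blocked; test concentration not given here.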 Conditions: OD650, 24 h, higher = more signal, called active from +8 up or from −8 down.
Assay [17] in a line: small-molecule microarray binders of probe aLefty2, primary screen, biochemical, biotinylated probe, 635/667 nm fluorescence (AID 1094).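 Further: score merges spot fluorescence near 667 nm with spot signal-to-noise ratio.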 Conditions: higher = more signal.
The test system of assay [18] is Noggin (protein binding on small-molecule microarray). Nature of the assay: Noggin binders on small-molecule microarray, primary screen, biochemical, 635/667 nm fluorescence (AID 1095).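 Further: score merges 667 nm feature fluorescence with signal to noise over triplicate slides.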 Conditions: 635 nm fluorescence, higher = more signal.
Assay [19] deals with Neurogenic locus notch homolog protein 3 (Homo sapiens) (UniProt Q9UM47). Kind of assay: NOTCH3 binders on small-molecule microarray, primary screen, biochemical, 635/667 nm fluorescence (AID 1096). Conditions: NOTCH3 binding, 635 nm fluorescence, higher = more signal.
Sequence of Neurogenic locus notch homolog protein 3 (Homo sapiens) (Q9UM47 whole entry, looked up): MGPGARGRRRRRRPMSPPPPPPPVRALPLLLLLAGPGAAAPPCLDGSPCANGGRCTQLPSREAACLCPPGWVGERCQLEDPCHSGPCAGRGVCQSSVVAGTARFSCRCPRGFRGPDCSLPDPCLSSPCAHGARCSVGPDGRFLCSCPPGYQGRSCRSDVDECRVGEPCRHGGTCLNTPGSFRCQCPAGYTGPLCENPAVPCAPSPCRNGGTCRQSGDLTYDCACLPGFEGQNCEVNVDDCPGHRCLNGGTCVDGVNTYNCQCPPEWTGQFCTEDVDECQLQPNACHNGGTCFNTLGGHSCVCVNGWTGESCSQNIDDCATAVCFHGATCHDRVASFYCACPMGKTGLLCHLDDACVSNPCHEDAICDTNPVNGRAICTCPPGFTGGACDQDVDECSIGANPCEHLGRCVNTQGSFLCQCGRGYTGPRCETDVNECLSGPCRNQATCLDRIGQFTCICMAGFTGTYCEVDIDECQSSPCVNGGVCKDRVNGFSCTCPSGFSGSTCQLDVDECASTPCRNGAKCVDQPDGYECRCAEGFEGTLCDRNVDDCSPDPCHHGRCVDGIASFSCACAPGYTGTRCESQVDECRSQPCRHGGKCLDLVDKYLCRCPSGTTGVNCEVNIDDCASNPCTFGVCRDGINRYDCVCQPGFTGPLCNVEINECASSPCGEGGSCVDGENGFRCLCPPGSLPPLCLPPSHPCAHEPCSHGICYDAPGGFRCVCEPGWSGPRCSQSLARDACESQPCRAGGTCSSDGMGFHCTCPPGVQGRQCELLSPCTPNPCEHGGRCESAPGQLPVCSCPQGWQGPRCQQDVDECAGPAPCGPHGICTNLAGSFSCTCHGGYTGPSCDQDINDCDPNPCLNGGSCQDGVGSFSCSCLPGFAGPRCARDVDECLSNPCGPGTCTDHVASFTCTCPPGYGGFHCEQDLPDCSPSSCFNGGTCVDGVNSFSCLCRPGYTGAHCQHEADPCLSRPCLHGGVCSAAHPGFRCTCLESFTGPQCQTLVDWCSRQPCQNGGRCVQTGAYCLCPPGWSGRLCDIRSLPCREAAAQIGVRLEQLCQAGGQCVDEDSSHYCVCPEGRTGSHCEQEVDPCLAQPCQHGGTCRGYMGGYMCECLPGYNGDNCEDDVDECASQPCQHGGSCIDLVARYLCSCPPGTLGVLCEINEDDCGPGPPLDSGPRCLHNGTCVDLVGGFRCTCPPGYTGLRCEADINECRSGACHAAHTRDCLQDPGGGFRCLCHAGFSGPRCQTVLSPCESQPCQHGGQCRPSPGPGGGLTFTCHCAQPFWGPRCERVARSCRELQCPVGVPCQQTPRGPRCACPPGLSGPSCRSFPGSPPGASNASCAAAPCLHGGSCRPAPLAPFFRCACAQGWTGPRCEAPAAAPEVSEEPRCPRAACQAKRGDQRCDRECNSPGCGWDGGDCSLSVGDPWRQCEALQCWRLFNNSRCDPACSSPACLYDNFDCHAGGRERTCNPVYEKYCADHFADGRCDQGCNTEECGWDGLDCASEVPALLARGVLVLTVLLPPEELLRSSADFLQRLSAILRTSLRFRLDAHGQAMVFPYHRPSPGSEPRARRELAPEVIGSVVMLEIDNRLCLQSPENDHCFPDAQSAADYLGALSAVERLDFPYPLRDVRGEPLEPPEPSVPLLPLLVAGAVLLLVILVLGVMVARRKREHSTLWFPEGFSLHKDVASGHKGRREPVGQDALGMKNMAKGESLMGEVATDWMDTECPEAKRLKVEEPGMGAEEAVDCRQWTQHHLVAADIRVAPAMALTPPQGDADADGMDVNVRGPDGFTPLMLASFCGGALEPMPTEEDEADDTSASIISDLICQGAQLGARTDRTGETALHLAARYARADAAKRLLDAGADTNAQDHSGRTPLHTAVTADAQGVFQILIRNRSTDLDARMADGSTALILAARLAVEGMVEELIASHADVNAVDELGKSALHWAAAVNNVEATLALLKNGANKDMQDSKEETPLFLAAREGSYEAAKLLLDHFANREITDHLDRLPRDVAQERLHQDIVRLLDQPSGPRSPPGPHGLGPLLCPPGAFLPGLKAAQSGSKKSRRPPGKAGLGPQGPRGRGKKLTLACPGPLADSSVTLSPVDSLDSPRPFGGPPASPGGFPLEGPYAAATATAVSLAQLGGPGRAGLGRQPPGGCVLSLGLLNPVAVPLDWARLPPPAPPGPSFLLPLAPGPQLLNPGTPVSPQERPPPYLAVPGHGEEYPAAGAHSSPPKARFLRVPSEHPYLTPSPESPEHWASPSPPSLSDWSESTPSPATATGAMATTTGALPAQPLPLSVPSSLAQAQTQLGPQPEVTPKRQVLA
A short description of assay [20]: small-molecule microarray binders of probe aEGFR, primary screen, biochemical, biotinylated probe, 635/667 nm fluorescence (AID 1097).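 Further: probe is a biotinylated anti-EGFR antibody binding compounds printed on slides; score combines fluorescence near 667 nm and signal to noise of each spot.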 Conditions: higher = more signal.

We go through five compounds from PubChem BioAssay.

Active and inactive are the calls of the source.

Sequence of Pro-neuregulin-1, membrane-bound isoform (Homo sapiens) (Q02297 whole entry, looked up, the tested form may be a part, canonical isoform): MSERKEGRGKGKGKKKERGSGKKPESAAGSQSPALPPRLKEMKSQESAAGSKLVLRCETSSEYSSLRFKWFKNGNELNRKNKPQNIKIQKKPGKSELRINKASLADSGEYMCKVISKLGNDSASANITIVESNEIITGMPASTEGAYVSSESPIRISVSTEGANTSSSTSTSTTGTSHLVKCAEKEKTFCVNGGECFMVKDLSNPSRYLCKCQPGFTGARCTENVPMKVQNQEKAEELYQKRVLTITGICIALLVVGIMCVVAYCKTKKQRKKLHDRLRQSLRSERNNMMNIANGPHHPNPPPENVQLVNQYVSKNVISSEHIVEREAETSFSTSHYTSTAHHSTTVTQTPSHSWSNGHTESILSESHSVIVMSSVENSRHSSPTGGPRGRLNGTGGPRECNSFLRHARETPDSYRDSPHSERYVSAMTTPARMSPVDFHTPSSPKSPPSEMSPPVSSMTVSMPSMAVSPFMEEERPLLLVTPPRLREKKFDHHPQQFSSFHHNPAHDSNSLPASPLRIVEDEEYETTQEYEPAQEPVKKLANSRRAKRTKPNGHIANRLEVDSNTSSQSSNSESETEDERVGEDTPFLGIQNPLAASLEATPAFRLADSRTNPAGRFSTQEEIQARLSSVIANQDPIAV
Sequence of Torsin-1A-interacting protein 2 (Homo sapiens) (Q8NFQ8 whole entry, looked up): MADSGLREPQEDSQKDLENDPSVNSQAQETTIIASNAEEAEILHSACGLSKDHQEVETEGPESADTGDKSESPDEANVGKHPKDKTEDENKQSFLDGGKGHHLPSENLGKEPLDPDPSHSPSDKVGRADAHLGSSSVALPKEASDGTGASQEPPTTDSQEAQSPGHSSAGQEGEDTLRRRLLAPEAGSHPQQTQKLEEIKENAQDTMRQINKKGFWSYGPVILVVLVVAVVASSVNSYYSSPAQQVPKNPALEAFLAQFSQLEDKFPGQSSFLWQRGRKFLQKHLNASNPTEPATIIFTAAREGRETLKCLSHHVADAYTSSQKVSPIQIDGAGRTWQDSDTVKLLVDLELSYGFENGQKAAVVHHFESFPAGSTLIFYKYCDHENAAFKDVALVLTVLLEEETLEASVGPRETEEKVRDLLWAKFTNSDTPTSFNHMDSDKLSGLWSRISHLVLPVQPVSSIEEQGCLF

For the compound `O=C1O[C@H](c2ccccc2)[C@H](c2ccccc2)N2[C@H]1[C@@H](C(=O)Nc1nc3ccccc3s1)[C@]1(C(=O)Nc3ccc(C#CC4=CCCCC4)cc31)[C@H]2c1ccc(OCCO)cc1`, the composite z-score in assay [1] is -0.576; in assay [2] it was 0.188; in [3], -0.0148; in assay [4] it was 0.556; in assay [5] it was 0.6; in assay [6], 0.734. The composite z-score in assay [7] came to 1.11; in assay [9] it was 1.21; in assay [10], 0.0834; in assay [11] it was 1.55; in [15] it was 3.26; in [17], 0.291. The composite z-score in [18] is 0.715; in assay [19] it was 1.07; in assay [20], -0.118. The z-score in [8] was 3.08 (inactive); in assay [12], 1.79 (inactive); in assay [13], 1.42 (inactive); in assay [14] it was 1.54 (inactive); in [16], 0.476 (inactive).

Regarding `COc1c(C)cc(-c2cc3c(c(-c4ccccc4)n2)[Si](C(C)C)(C(C)C)O[C@H]3c2ccccc2)cc1C`, the composite z-score in assay [1] was -0.409; in assay [2], -0.103; in assay [3] it was -0.103; in assay [4] it was 0.235; in assay [5] it was 0.234; in [6] it was -0.0051. Besides, the composite z-score in [7] is -0.438; in assay [9], 0.291; in [10], 0.0373; in assay [11] it was 0.431; in [15], 0.0055; in [17] it was -0.166. The composite z-score was 0.37 in [18], 0.418 in [19] and -0.0359 in [20]. Moreover, the z-score is 0.361 (inactive) in [8]; -0.336 (inactive) in [12]; -0.253 (inactive) in [13]; 0.0998 (inactive) in assay [14]; -1.1 (inactive) in assay [16].

Take `COC(=O)[C@@]1(Cc2ccc(OC)cc2)[C@H]2c3cc(C(=O)N4CCCC4)n(CCc4ccccn4)c3C[C@H]2CN1C(=O)c1ccccc1`: the composite z-score in [1] is 0.587; in assay [2] it was -0.0862; in [3] it was 0.233; in assay [4], 0.291; in [5], 1.42; in assay [6], 1.81. Also, the composite z-score in assay [7] is 1.13; in [9], 0.462; in [10], 0.251; in [11] it was -1.52; in assay [15], 3.62; in assay [17] it was 0.0363. Besides, the composite z-score was -0.857 in assay [18], -0.14 in assay [19] and -0.0122 in assay [20]. For the same compound, the z-score in assay [8] is 3.33 (inactive); in assay [12] it was 0.328 (inactive); in [13], 0.479 (inactive); in assay [14] it was 0.556 (inactive); in assay [16], -1.41 (inactive).

Regarding `C[N+](C)(C)CCCC[C@@H]1NC(=O)[C@H]2C[C@@H](C(=O)O)[C@@H](c3cccc(OCCO)c3)N2C1=O`, the composite z-score in assay [1] amounted to 2.11; in assay [2], 1.85; in [3], 0.676; in assay [4], 0.788; in assay [5] it was 1.01; in assay [6] it was 2.81. The composite z-score in assay [7] is 1.44; in assay [9] it was 1.65; in assay [10], 1.88; in assay [11], 1.54; in assay [15], 3.79; in [17], 1.5. The composite z-score amounted to 1.83 in [18], 1.1 in assay [19] and 1.06 in assay [20]. For the same compound, the z-score in assay [8] was -0.698 (inactive); in assay [12] it was -1.28 (inactive); in assay [13] it was -0.362 (inactive); in assay [14], -0.498 (inactive); in assay [16], 0.0136 (inactive).

Regarding `COc1ccc(C#Cc2ccc3c(c2)[C@]2(C(=O)N3)[C@H](c3ccc(OCCO)cc3)N3[C@H](c4ccccc4)[C@H](c4ccccc4)OC(=O)[C@H]3[C@@H]2C(=O)Nc2nc3ccccc3s2)cc1`, the composite z-score in assay [1] was 0.244; in assay [2], 0.664; in [3], -0.0167; in assay [4] it was 0.71; in assay [5], 1.07; in [6] it was 2.24. Besides, the composite z-score in assay [7] is 1.13; in assay [9] it was 0.667; in assay [10] it was -0.181; in [11], 1.54; in assay [15], 3.02; in assay [17], 0.135. Further, the results for the composite z-score in assay [18], in assay [19] and in [20] were 0.57, 1.12 and 0.238, respectively. For the same compound, the z-score is 3.55 (inactive) in assay [8]; 2 (inactive) in [12]; 0.831 (inactive) in assay [13]; 1.44 (inactive) in assay [14]; 2.4 (inactive) in [16].
